Measured values from PubChem BioAssay (NCI).
Compounds without any hit were thinned out: in the full panel of roughly 83,000, 20% have a hit.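 Each cell line was grown in a 96-well plate and treated with one concentration of compound for 48 hours. Values below 10 were considered active.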 Values without a mark were called inactive. Active and inactive are the calls of the source.

Legend:
Experiment in all cases: NCI-60 one-dose screen, 48 h (100 = growth as untreated, 0 = no growth, -100 = all killed)
Conditions in all cases: 10 µM unless noted
[1] = test system: DU-145 prostate
[2] = test system: K-562 leukemia
[3] = test system: MALME-3M melanoma
[4] = test system: MDA-MB-231 breast
[5] = test system: RXF 393 renal
[6] = test system: SF-268 CNS
[7] = test system: SF-295 CNS
[8] = test system: SF-539 CNS
[9] = test system: UACC-257 melanoma
[10] = test system: M14 melanoma
[11] = test system: HCT-15 colon
[12] = test system: HT29 colon
[13] = test system: SNB-75 CNS
[14] = test system: SNB-19 CNS
[15] = test system: U251 CNS
[16] = test system: PC-3 prostate
[17] = test system: SK-MEL-5 melanoma
[18] = test system: UACC-62 melanoma
[19] = test system: LOX IMVI melanoma
[20] = test system: SK-MEL-28 melanoma

| SMILES | growth [1] | growth [2] | growth [3] | growth [4] | growth [5] | growth [6] | growth [7] | growth [8] | growth [9] | growth [10] | growth [11] | growth [12] | growth [13] | growth [14] | growth [15] | growth [16] | growth [17] | growth [18] | growth [19] | growth [20] |
| --- | --- | --- | --- | --- | --- | --- | --- | --- | --- | --- | --- | --- | --- | --- | --- | --- | --- | --- | --- | --- |
| CC1CCN(C(=S)SCC(=O)NC(=O)c2ccccc2)CC1 | 107% | 97.1% | 95.5% | 117% | 136% | 100% | 105% | 99.2% | 102% | 109% | 109% | 101% | 96.5% | 111% | 106% | 102% | 113% | 106% | 96.9% | 111% |
| Cc1ccc(-c2nc(/C=C3/C(=O)Nc4ccc(F)cc43)c3ccccn23)cc1 | -23.1% (active) | 93.7% | 75.8% | 91% | 63.5% | 75.6% | 76% | 82.3% | 95.5% | 98.8% | -3.43% (active) | 17.2% | 92.2% | 95% | 64.3% | 68.1% | 86.7% | 74.7% | 63.8% | 103% |
| COc1ccc(C(O)c2cc3c(N)c(C(=O)Nc4cccc(Cl)c4C)sc3nc2C)cc1 (stereo not given) | 3.08% (active) | 6.61% (active) | 41.7% | 1.27% (active) | 33.7% | 13.2% | 17.4% | -4.61% (active) | 44.1% | 7.3% (active) | 10.8% | -7.84% (active) | -11.4% (active) | 39% | 11.1% | 16.7% | -53.7% (active) | 24.6% | 22% | 57.7% |
| CC(=C(c1ccc(OCCN2CCCCC2)cc1)c1ccc(OCCN2CCCCC2)cc1)c1ccc(Cl)cc1 | -92.8% (active) | -65.7% (active) | -84.3% (active) | -85.1% (active) | -78.8% (active) | -77.2% (active) | -92.1% (active) | -94.9% (active) | -82.1% (active) | -81.9% (active) | -88.3% (active) | -86.3% (active) | -97.3% (active) | -91.2% (active) | -90.7% (active) | -82.4% (active) | -96.9% (active) | -76.9% (active) | -94.5% (active) | -96.1% (active) |
| CSC(SC)=C(C#N)c1nc2ccccc2s1 | 87.2% | 47.4% | 67.9% | 52.9% | 95.8% | 55.1% | 88.2% | 60.2% | 54% | 48.1% | 61.8% | 97.2% | 74.3% | 66.9% | 76.5% | 30% | 27.9% | 9.44% (active) | 84.1% | 38.8% |
| COc1ccc(Cn2cc3c(c2-c2ccccc2)CCc2cnoc2-3)cc1 | -4.72% (active) | 13.7% | 70.2% | 10.4% | 24.8% | 16% | 23.2% | -12.8% (active) | 78.8% | 16.8% | 16.7% | 11.7% | 44.2% | 39.8% | 29.4% | 27.4% | -10% (active) | 24% | 29.6% | 56.4% |
| COC(=O)C(Cc1ccccc1)NC(=O)c1ccc(NC(=O)c2[nH]c(C)c(Cl)c2Cl)c(OC(C)C)c1 (stereo not given) | 77.6% | 42.1% | 71.4% | 66.3% | 128% | 86.4% | 87.5% | -17.9% (active) | 101% | 51.3% | 40.5% | 58% | 62.6% | 42.8% | 22.3% | 11.4% | 97.7% | 90.6% | 34.1% | 102% |
| C=C(C)[C@@H]1CC[C@]2(C(N)=O)CC[C@]3(C)[C@H](CC[C@@H]4[C@@]5(C)CC[C@H](OCCC#N)C(C)(C)[C@@H]5CC[C@]43C)[C@@H]12 | 94.7% | 74.3% | 101% | 73.2% | 86.8% | 74.1% | 79.5% | 91.6% | 101% | 90.2% | 80.9% | 84.7% | 85.9% | 81.2% | 87.7% | 68.8% | 93.3% | 67.1% | 87.1% | 92.8% |
| O=C(Cc1ccc(NC(=O)c2cccc(Cl)c2)cc1)NCc1ccccc1 | 86.1% | 13.9% | 61.3% | 60.8% | 65% | 61.7% | 41.3% | 36.7% | 69.1% | 18.7% | 27.1% | 8.25% (active) | 29.7% | 47.5% | 33.3% | 48.8% | 7.53% (active) | 37.2% | 39.6% | 58.9% |
| C=CCOC(=O)C1=C(C)N(CC)C(=O)NC1c1c(Cl)n(C)c2ccccc12 (stereo not given) | 106% | 99.1% | 99.3% | 96.7% | 108% | 92.9% | 88.6% | 98.4% | 98.4% | 88.6% | 82.5% | 89.8% | 92.3% | 99.9% | 97.9% | 87.7% | 100% | 82.6% | 88.6% | 104% |
| C#CCOc1cccc(-c2ncnc3cc(NC(=O)C=C)ccc23)c1 | 15.6% | 24.2% | 60.5% | 15.8% | 30.8% | 49.6% | 43.2% | 8.33% (active) | 62.5% | 45.6% | 24% | 10.8% | 10.6% | 50.6% | 51.4% | 37.2% | 68.5% | 34.6% | 34.1% | 70.5% |
| O=C(N/N=C\c1cccc([N+](=O)[O-])c1)N/N=C/c1cccc([N+](=O)[O-])c1 | 116% | 99.4% | 109% | 100% | 106% | 102% | 106% | 111% | 97.4% | 113% | 109% | 114% | 88.8% | 100% | 97.3% | 91.5% | 95.9% | 92.5% | 103% | 110% |
| CC(=O)c1sc2sc(C(C)=O)c(C)c2c1C | 111% | 95.5% | 126% | 101% | 93% | 97.1% | 105% | 85.1% | 81.3% | 107% | 105% | 79.4% | 90.6% | 105% | 93.9% | 77.7% | 98.2% | 75% | 95.6% | 100% |
| COc1ccc(C2=CC(c3cc(OC)c(OC)c(OC)c3)n3ncnc3N2)cc1 (stereo not given) | -24.7% (active) | 9.56% (active) | 75.8% | 8.42% (active) | 71.1% | 31.4% | 13.5% | -1.69% (active) | 56.5% | -2.18% (active) | 14.5% | 1.66% (active) | 40.4% | 36% | 6.34% (active) | 21.7% | 1.68% (active) | 51.9% | 22.2% | 54.3% |
| CCCn1nc(C(=O)N(C)Cc2ccccc2)c2c1CCC(N1CCc3ccccc31)C2 (stereo not given) | 109% | 86.7% | 112% | 108% | 90.3% | 96.4% | 92.1% | 104% | 109% | 99% | 96.3% | 102% | 100% | 90.2% | 96.9% | 77.2% | 99.7% | 85.2% | 100% | 106% |
